DAX1 inh-1 = DAX1 (NR0B1) inhibitors on StAR promoter, primary screen, cell-based, luminescence, SF-1 (NR5A1), full-length DAX-1; inhibition, % at 6.8 µM; 370,000 compounds, 1.1% hits; HEK293T StAR-luciferase reporter, SF-1/DAX-1 repression relief;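 active means inhibition above the mean over all tested compounds plus 3 SD, cut at about 3.6% in these data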;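 further: 0% = DAX-1 cells with DMSO and 100% = cells lacking DAX-1 with DMSO; higher inhibition means more luminescence from relief of DAX-1 repression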
DAX1 inh-2 = DAX1 (NR0B1) inhibitors, primary screen, cell-based, HEK293, Gal4-DAX1, luciferase luminescence; inhibition, % at 6.75 µM; 340,000 compounds, 0.99% hits; Nuclear receptor subfamily 0 group B member 1 (Homo sapiens), P51843; HEK293 Gal4-DAX1 luciferase reporter;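 active means inhibition above the mean over all tested compounds plus 3 SD, cut at about 4.2% in these data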;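 further: 0% = DAX1-transfected cells with DMSO and 100% = empty-vector control cells with DMSO; inhibition shows as a rise in luminescence from relieved DAX1 repression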
Target sequence (P51843 207-470 limits assumed): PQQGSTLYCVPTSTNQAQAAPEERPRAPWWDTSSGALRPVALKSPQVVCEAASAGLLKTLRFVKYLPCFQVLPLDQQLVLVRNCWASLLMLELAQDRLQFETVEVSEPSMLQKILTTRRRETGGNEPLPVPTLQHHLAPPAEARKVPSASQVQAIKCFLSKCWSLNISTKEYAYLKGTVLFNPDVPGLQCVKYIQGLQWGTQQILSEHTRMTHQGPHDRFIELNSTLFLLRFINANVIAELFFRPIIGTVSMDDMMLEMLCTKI
hgDAF-12 ag = H. glycines DAF-12 receptor agonists, primary screen, cell-based, luminescence, HEK293, GAL4 fusion, UAS-luciferase; AID 687014, 2013; HEK293 GAL4-hgDAF12 UAS-luciferase reporter, agonist luminescence; normalized to butyrate control; 370,000 compounds, 1.8% hits; activation, % at 6.8 µM;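 active means activation above a cutoff set at the mean of all screened compounds plus 3 SD, cut at about 10% in these data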;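 further: 0% = DMSO wells and 100% = sodium butyrate wells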
ssDAF12 agonist = S. stercoralis DAF-12 nuclear receptor activators, primary screen, cell-based, luminescence, HEK293, GRIP1 co-expression, lit1-tk-luc. AID 652126, 2013. 370,000 compounds, 1% hits. activation, % at 6.8 µM. Nuclear hormone receptor DAF-12 (Strongyloides stercoralis). HEK293 ssDAF-12/GRIP1 lit1-tk-luc reporter; % of 3 µM dafachronic acid response;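 active means activation above the mean over all tested compounds plus 3 SD, cut at about 0.9% in these data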;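 further: 0% = DMSO-only wells and 100% = 3 µM delta7-dafachronic acid wells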
hcDAF12 agonist = H. contortus DAF-12 nuclear receptor activators, primary screen, cell-based, luminescence, HEK293, lit1-tk-luc reporter. HEK293 hcDAF-12 lit1-tk-luc reporter; 0% DMSO, 100% Δ7-dafachronic acid. activation, % at 6.8 µM. 370,000 compounds, 1.4% hits. AID 652067, 2013;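 active means activation above the mean of all tested compounds plus 3 SD, cut at about 5.5% in these data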;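 further: 100% = response to 3 µM Δ7-dafachronic acid high control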
* marks the source's active call; other numbers are inactive results; nt = no result given. A selection: hits, their analogues and other compounds. The true share with any hit is near 4.1%.

SMILES	DAX1 inh-1	DAX1 inh-2	hgDAF-12 ag	ssDAF12 agonist	hcDAF12 agonist
N#CCSc1ccc(-c2nc3ccccc3[nH]2)cn1	3	0	11*	0	2
CCCCCCN1CCN(C2CN(Cc3cn(Cc4ccc(C(F)(F)F)cc4)nn3)S(=O)(=O)C2)CC1 (stereo unspecified)	-2	nt	-3	-1	-2
CC(=O)Nc1ccc(N2C(=O)CC(Sc3nc4ccccc4s3)C2=O)cc1 (stereo unspecified)	0	1	-1	3.9*	1
FC(F)Oc1ccc(C2N=C(c3ccccc3)NO2)cc1 (stereo unspecified)	1	1	13*	0	4
c1cnc(Sc2ccc3nnnn3n2)nc1	-1	1	2	1.3*	-1
CC(=O)Nc1ccc(NC(=O)c2ccccc2Br)cc1	0	nt	-2	-1	-1
CS(=O)(=NS(=O)(=O)c1ccc(Cl)cc1)c1ccccc1 (stereo unspecified)	0	4.3*	3	-2	0
C/C(=N\N1CCN(Cc2ccc(Cl)cc2)CC1)c1ccc(F)cc1	-1	4.5*	-2	-1	4
CCN(Cc1nc2ccccc2n1C)c1ccccc1	0	0	6	2.1*	4
CCOC(=O)c1c(NC(=O)CSc2nc3ccccc3s2)sc(C(C)=O)c1C	1	-1	-2	-1	1
Cc1cc(C)c[n+](C2=C([O-])c3ccccc3C(=O)/C2=N\S(=O)(=O)c2cccs2)c1	-1	-1	-6	-1	0
Cc1ccc(-c2cn3nc(C)c(C)nc3n2)cc1	0	-3	-1	-1	2
CCC(C(=O)Nc1ccccn1)c1ccccc1 (stereo unspecified)	-1	3	-3	-1	0
COc1ccc2c(c1)CCCN2C(=O)C1CCCN(S(=O)(=O)c2ccccc2)C1 (stereo unspecified)	-1	nt	-3	-1	-4
COc1ccc(-c2oc3ccc(-c4cc(OC)c(OC)c(OC)c4)cc3c2-c2ccc(OC)cc2)cc1	0	nt	0	-1	-2
COc1ccc(C2O[C@@H](C)[C@@H]3C(=O)N4CCc5c([nH]c6ccccc56)[C@@H]4C[C@@H]3N2C)cc1 (stereo partly specified)	1	nt	0	0	1
NS(=O)(=O)c1ccc(NC(=O)CCCCC(=O)Nc2ccc(S(N)(=O)=O)cc2)cc1	0	4.4*	-1	-1	-1
O=C(Nc1ccc(N2CCOCC2)c(Cl)c1)c1ccccc1F	3.7*	3	8	0	2
Cc1ccc(Cn2cc(CN3CC(N4CCN(CCO)CC4)CS3(=O)=O)nn2)cc1 (stereo unspecified)	4.2*	nt	-2	-2	1
CCOC(=O)C1=CCN(S(=O)(=O)c2ccc(Br)cc2)C1c1cccc(Cl)c1 (stereo unspecified)	-1	nt	-1	-1	-1
Cc1cccc(OCC(=O)N2CCC(c3ccccc3)C2)c1 (stereo unspecified)	1	1	10*	-1	3
Cc1ccc(C(=O)Nc2nc(C)c(C(=O)N(C)C)s2)o1	4.4*	2	2	-1	2
Cc1ccc(-c2cc(NC(=O)c3ccccc3[N+](=O)[O-])n[nH]2)cc1	0	-2	1	-1	-1
COc1ccc(C(=O)C(=NN)c2ccccc2)cc1	3	1	12*	0	0
CC(=O)Nc1cccc(-c2nnc(-c3ccccc3)o2)c1	0	-1	12*	-1	0
CCc1cc2c(=O)c(-c3nc4ccccc4[nH]3)coc2c(CN2CCCCC2C)c1O (stereo unspecified)	-1	4.6*	0	-2	-1
CC1=NN(c2nc(-c3ccc(C)cc3)cs2)C(=O)C1N=Nc1ccccc1O (stereo unspecified)	0	nt	1	0.9*	2
CC(C)C(=O)Nc1nc2cc3c(cc2s1)OCO3	1	1	10	-1	2
COC(=O)c1cc2c(c3c4cc(F)ccc4n(S(=O)(=O)c4ccc(C)cc4)c13)C(=O)N(Cc1ccc(N(C)C)cc1)C2	-1	nt	1	0	0

Bioassay records from PubChem BioAssay.
